Holding throughout (experiment): NCI-60 one-dose screen, 48 h (100 = growth as untreated, 0 = no growth, -100 = all killed)
What all share (conditions): 10 µM unless noted

Assay [1] deals with T-47D breast.
Assay [2] concerns BT-549 breast.
The test system of assay [3] is MDA-MB-435 melanoma.
The subject of assay [4] is SW-620 colon.
In assay [5] the test system is MCF7 breast.
Assay [6] concerns HCT-116 colon.
Assay [7] relates to KM12 colon.
In assay [8] the test system is HCC-2998 colon.

Compounds without any hit were thinned out: in the full panel of roughly 83,000, 20% have a hit.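 Plates (96-well) were seeded with cells, treated with compound at one concentration, and incubated for 48 hours before percent growth was determined.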 Values without a mark were called inactive. Activity calls are given as the source filed them. Rule for the calls: active = growth percent below 10; inactive = the rest.

For the compound `Cc1cc(C)cc(OCC(=O)O)c1`, the growth in assay [1] is 96.6%; in assay [2], 97.9%; in assay [3], 104%; in assay [4] it was 109%; in assay [5], 97.7%; in assay [6] it was 96.9%. Moreover, in assay [7], the growth is 110%.

Regarding `ON1CCCC1`, the growth in assay [1] is 98.6%; in assay [2], 96.7%; in assay [3], 107%; in assay [4], 101%; in assay [6], 97.4%; in assay [8], 98.8%. Also, the growth in assay [7] is 110%.

Regarding `Cc1cc(Cc2ccccc2)c(O)c(Cc2ccccc2)c1`, the growth in assay [1] is 85.3%; in assay [2], 84.1%; in assay [3], 98.1%; in assay [4], 102%; in assay [6] it was 73.5%; in assay [8], 101%. Also, the growth in assay [7] is 90.5%.

As to `CN(C)c1ccc(/C=C/C(=O)c2ccc(NC(N)=O)cc2)cc1`, the growth is 82% in assay [1]; 91.7% in assay [2]; 93.8% in assay [3]; 58.4% in assay [5]; 75.4% in assay [6]; 105% in assay [8].

Turning to `C[C@H](CCC[C@H](C)OS(=O)(=O)c1ccccc1)OS(=O)(=O)c1ccccc1`, the growth in assay [1] is 100%; in assay [2], 125%; in assay [3] it was 108%; in assay [4] it was 105%; in assay [6], 95.1%; in assay [8] it was 120%.

For `N#CCCN1C(=O)CCC1C(=O)O` (stereo not drawn), the growth in assay [1] was 121%; in assay [2] it was 107%; in assay [3] it was 110%; in assay [4], 96.6%; in assay [6], 97.6%.

For `CCN(CC)c1ccc2nc3ccc(N=Nc4ccc(N(C)C)cc4)cc3[n+](-c3ccccc3)c2c1`, the growth is 0.779% (active) in assay [1]; -23.3% (active) in assay [2]; -87.3% (active) in assay [3]; -82.5% (active) in assay [4]; -70.3% (active) in assay [6]; -69.7% (active) in assay [8]. The growth in assay [7] was -64.3% (active).

As for `CN1CCCN(C(c2ccccc2)c2ccc(Cl)cc2)CC1` (stereo not drawn), the growth is 87.1% in assay [1]; 94.5% in assay [2]; 89.6% in assay [3]; 85.9% in assay [4]; 96.9% in assay [6]; 98.9% in assay [8]. Also, the growth in assay [7] was 101%.

Turning to `CC(=O)OC(C)c1cccc(C#N)c1` (stereo not drawn), the growth in assay [1] was 99.1%; in assay [2], 109%; in assay [3], 113%; in assay [4], 98.2%; in assay [6] it was 100%; in assay [8], 107%. Further, in assay [7], the growth was 104%.

Consider `CC1(C)OC(=O)CC1=O`, for which the growth in assay [1] was 82%; in assay [2], 98.1%; in assay [3] it was 104%; in assay [5], 99.3%; in assay [6], 103%; in assay [8], 100%.

Consider `CC(=O)OC/C(C)=C\CC(C)COC(C)=O` (stereo not drawn), for which the growth in assay [1] is 104%; in assay [2] it was 102%; in assay [3], 94.9%; in assay [4], 97.6%; in assay [6], 95.1%; in assay [8], 103%. Also, the growth in assay [7] was 104%.

`CC(=O)OCC1OC(n2cnc3c(=S)nc(N)[nH]c32)C(OC(C)=O)C1OC(C)=O` (stereo not drawn): the growth is 54.4% in assay [1]; 79.4% in assay [2]; 99.3% in assay [3]; 82.9% in assay [4]; 43.3% in assay [6]; 86.3% in assay [7].

As for `NC(=S)N/N=C/c1ccc(OC(=O)COc2ccc(Cl)cc2)cn1`, the growth in assay [1] was 33.9%; in assay [2] it was 55%; in assay [3], 59.1%; in assay [4], 46.3%; in assay [6] it was 39.7%; in assay [7] it was 64.8%.

For `CC(C)(C)[Si](C)(C)OCC1OC(n2cnc3c(N)ncnc32)CC1OS(C)(=O)=O` (stereo not drawn), the growth in assay [1] was 97.8%; in assay [2], 107%; in assay [3], 112%; in assay [4], 98.1%; in assay [6], 102%; in assay [7], 95.7%.

Turning to `NC(=O)c1cc2c3ccccc3ccn2c1-c1ccccc1`, the growth was 88.7% in assay [1]; 25.5% in assay [2]; -13.5% (active) in assay [3]; 33.7% in assay [4]; -32.6% (active) in assay [6]; -6.31% (active) in assay [8]. Moreover, the growth in assay [7] was 4.03% (active).

Regarding `FC(F)(F)c1cc(NC2=NCCN=C(Nc3cc(C(F)(F)F)cc(C(F)(F)F)c3)SS2)cc(C(F)(F)F)c1`, the growth was 15.8% in assay [1]; 71.2% in assay [2]; 65.1% in assay [3]; 52% in assay [4]; 45.4% in assay [6]; 76.9% in assay [8]. For the same compound, the growth in assay [7] is 44.2%.

As to `CC(=O)N(C)N=Nc1ccc(C)cc1`, the growth is 102% in assay [1]; 90.1% in assay [2]; 103% in assay [3]; 98.6% in assay [4]; 101% in assay [6]; 91.5% in assay [8]. The growth in assay [7] is 118%.

As to `ClCc1cccc2c(CCl)cccc12`, the growth in assay [1] is 4.84% (active); in assay [2], -74% (active); in assay [3] it was 84.3%; in assay [4], 70.8%; in assay [6], -86.3% (active); in assay [8], 55.8%. Moreover, the growth in assay [7] was 13.7%.

With `CC(=O)OCC1CCC(COC(C)=O)CC1` (stereo not drawn), the growth in assay [1] was 93%; in assay [2], 112%; in assay [3] it was 103%; in assay [4], 109%; in assay [6], 103%; in assay [8], 91.5%. Moreover, in assay [7], the growth is 99.2%.

In the case of `C=CCOc1ccc(Cl)cc1Cl`, the growth in assay [1] was 103%; in assay [2], 101%; in assay [3], 102%; in assay [4], 107%; in assay [6], 104%; in assay [8], 114%.

On to `Cc1ccc(S(=O)(=O)NC(=O)NCCSSCCNC(=O)NS(=O)(=O)c2ccc(C)cc2)cc1`, for which the growth in assay [1] is 105%; in assay [2], 125%; in assay [3] it was 101%; in assay [4], 98.3%; in assay [6], 113%; in assay [8], 108%. In addition, the growth in assay [7] was 113%.

The record behind these values is PubChem BioAssay (NCI).
